Results on 18 molecules are retold here after PubChem BioAssay AID1671192 (National Center for Advancing Translational Sciences (NCATS), 2021).

Records with an inconclusive call do not appear. Calls of active or inactive are those of the source. The call rests on the fitted dose curve; in most records, active means well fitted curve in the direction sought with a large enough effect; inconclusive means small, poorly fitted or top-dose-only effect, or another doubt; inactive means no such curve, though single readings can be large or run the other way.

Sequence of Polyunsaturated fatty acid lipoxygenase ALOX15 (Homo sapiens) (P16050 whole entry, looked up): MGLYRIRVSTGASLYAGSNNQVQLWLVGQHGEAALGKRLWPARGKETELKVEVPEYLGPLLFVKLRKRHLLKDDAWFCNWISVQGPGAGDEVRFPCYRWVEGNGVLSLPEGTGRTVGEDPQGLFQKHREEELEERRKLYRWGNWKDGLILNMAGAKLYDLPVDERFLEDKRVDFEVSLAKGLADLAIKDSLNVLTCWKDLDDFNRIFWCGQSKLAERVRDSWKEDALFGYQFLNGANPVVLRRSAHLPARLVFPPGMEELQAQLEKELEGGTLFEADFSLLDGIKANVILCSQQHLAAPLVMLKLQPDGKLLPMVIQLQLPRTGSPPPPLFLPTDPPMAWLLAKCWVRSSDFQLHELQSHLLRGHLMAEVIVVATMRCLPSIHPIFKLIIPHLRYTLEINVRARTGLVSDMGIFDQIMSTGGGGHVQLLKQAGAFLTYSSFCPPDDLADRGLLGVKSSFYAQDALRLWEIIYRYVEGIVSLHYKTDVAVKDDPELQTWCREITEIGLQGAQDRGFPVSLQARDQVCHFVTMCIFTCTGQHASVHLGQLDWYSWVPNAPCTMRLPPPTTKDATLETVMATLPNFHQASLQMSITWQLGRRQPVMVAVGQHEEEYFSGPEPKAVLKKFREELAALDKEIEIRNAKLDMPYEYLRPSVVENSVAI

This assay addresses Polyunsaturated fatty acid lipoxygenase ALOX15 (Homo sapiens) (UniProt P16050). The assay can be described thus: Counterscreen qHTS for inhibitors of human arachidonate 12S-lipoxygenase (ALOX12): ALOX15 Assay. Further: 0% is about no effect. As to conditions: purified ALOX15 enzyme activity; series mostly up to 110 µM; activity change, negative = inhibition: at the top concentration. The essentials:
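Xylenol orange–ferric complex formation, read as the 573 nm to 405 nm absorbance ratio, tracks product from 50 uM arachidonic acid turned over for 30 min at RT. Enzyme is 40 nM ALOX15, pH 7.5 HEPES buffer, compound-preincubated 15 min.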
For orientation: Counterscreens check selectivity or assay interference.
In the case of `COc1ccc(OC2CN(Cc3ccc(F)cc3)C2)cc1`, the “activity change, negative = inhibition” value was 0.696% [at 146 µM] (inactive).

Take `O=C(O)C1=NOC2CN(Cc3c(F)cccc3Cl)CC12` (stereo not drawn): the “activity change, negative = inhibition” value was -9.49% [at 146 µM] (inactive).

Turning to `O=C(N1CCCCC1)N1CCCC(c2nnc3n2CCNC3)C1` (stereo not drawn), the “activity change, negative = inhibition” value was 7.4% [at 146 µM] (inactive).

For the molecule `Cc1cc(C(=O)NCc2ccc(F)cc2)c2c(C3CCCNC3)noc2n1` (stereo not drawn), the “activity change, negative = inhibition” value is -6.25% (inactive).

Take `Cc1ccc(CN2CC3ON=C(C(=O)O)C3C2)cc1` (stereo not drawn): the “activity change, negative = inhibition” value is -22.7% [at 146 µM] (inactive).

For `CN1CC(=O)N(C2CCNCC2)Cc2c(NCCc3cccc(F)c3)ncnc21`, the “activity change, negative = inhibition” value was -17.2% (inactive).

`O=C(c1ccccc1F)N1CCC2(C1)C(=O)N(c1ccccc1)c1ccccc12` (stereo not drawn): the “activity change, negative = inhibition” value was 12.5% (inactive).

Take `CC1C=CC(C)N1c1ncnc2c1CN(C1CCNCC1)C(=O)CN2C` (stereo not drawn): the “activity change, negative = inhibition” value is 1.91% [at 146 µM] (inactive).

Turning to `O=c1n(-c2cccc(Cl)c2)nc2n1CCN([S+](=O)([O-])c1ccccc1)C2`, the “activity change, negative = inhibition” value is -1.83% (inactive).

Take `O=C1NCc2ccccc2CC12CCN(Cc1ccc(Cl)o1)C2` (stereo not drawn): the “activity change, negative = inhibition” value was -3.87% [at 146 µM] (inactive).

As to `CCNc1ncnc2c1CN(C1CCCNCC1)C(=O)CN2C` (stereo not drawn), the “activity change, negative = inhibition” value was -7.53% [at 146 µM] (inactive).

Turning to `N#Cc1ccc(CN2CCC3(CN[S+](=O)([O-])c4cnccc4O3)C2)cc1` (stereo not drawn), the “activity change, negative = inhibition” value was -8.17% (inactive).

On to `O=C(N1CCCCC1)N1CCCC1c1nnc2n1CCNC2` (stereo not drawn), for which the “activity change, negative = inhibition” value is -11.3% (inactive).

Consider `O=C(N1CCCCC1)N1CCN(c2ccc(Cl)nn2)C(=O)C1`, for which the “activity change, negative = inhibition” value was -15.7% [at 146 µM] (inactive).

Take `O=C1Nc2ccccc2CN(C/C=C/c2ccccc2)C12CCNC2` (stereo not drawn): the “activity change, negative = inhibition” value is -5.11% [at 146 µM] (inactive).

Turning to `CC(C)S(=O)(=O)N1CCC(c2nnc3n2CCNC3)CC1`, the “activity change, negative = inhibition” value is -25.9% [at 146 µM] (inactive).

Take `CN1CC(=O)N(C2CCNCC2)Cc2c(NC3CCCCC3)ncnc21`: the “activity change, negative = inhibition” value is -5.17% (inactive).

Turning to `CN1CC(=O)N(C2CCNCC2)Cc2c(NC3CCCCC3O)ncnc21` (stereo not drawn), the “activity change, negative = inhibition” value is -2.53% (inactive).
